Data: PubChem BioAssay (EPA / NIEHS)
The source holds several records for some structures; these can differ, active in one and inactive in another. The source made the active and inactive calls. The calls were made as follows: active = hit-call score of the fitted dose curve at least 0.9, where 1 is the maximum; inactive = score below 0.9.

Legend:
[1] = APR_HepG2_NuclearSize_72hr: Apredica 72-hour HepG2 Assay for Nuclear Size (AID 2282925); settings: high-content imaging, actives raise or lower the signal
Method in brief: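 HepG2; cpd 0.39–200 uM, 10 conc, duplicate; 72 h; DMSO 0.5% v/v; fix 3.7% formaldehyde 30 min RT; Triton permeabilization; Hoechst 2 ug/mL; HCS imaging 20x; nuclear diameter; gain/loss fit vs DMSO.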

[2] = ATG_CRE_CIS: Attagene CIS-FACTORIAL HepG2 Assay for human cAMP Responsive Element (CRE) binding protein 3 (AID 2282926); settings: HepG2 CRE cis-reporter, Attagene multiplexed mRNA; actives raise or lower the signal
Method in brief: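 HepG2 cells transiently transfected with a multiplexed reporter library (CRE-driven unit among them) were dosed for 24 h. Reporter mRNA was quantified by RT-PCR, fluorescent labelling, HpaI digestion and capillary electrophoresis, with bidirectional fitting against DMSO baseline.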

[3] = molecular target: CCAAT/enhancer-binding protein beta (Homo sapiens) (UniProt P17676); test: ATG_C_EBP_CIS: Attagene CIS-FACTORIAL HepG2 Assay for human CCAAT/Enhancer Binding Protein (C/EBP) beta (AID 2282927); settings: HepG2 Attagene cis-factorial transcription factor reporter; actives raise or lower the signal
Method in brief: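 Changes in reporter mRNA, rather than exogenous chimeric receptor activity, reflect native C/EBP signalling in transfected HepG2 cells dosed for 24 h; transcripts are detected by RT-PCR and capillary electrophoresis.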

[4] = ATG_CMV_CIS: Attagene CIS-FACTORIAL HepG2 Assay for human CMV (Internal Marker) (AID 2282928); settings: HepG2 CMV promoter reporter, transcription factor profiling; actives raise or lower the signal;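 also: endpoint acts as a background internal control marker rather than a target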
Method in brief: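 Cell system: HepG2, transiently transfected multiple reporter units under cis promoters. Exposure: 24 h. Detection: RT-PCR, FAM labeling, HpaI digestion, capillary electrophoresis. Analysis: bidirectional, DMSO baseline.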

[5] = molecular target: Aryl hydrocarbon receptor (Homo sapiens) (UniProt P35869); test: ATG_Ahr_CIS: Attagene CIS-FACTORIAL HepG2 Assay for human Aryl Hydrocarbon Receptor (Ahr) (AID 2282930); settings: HepG2 AhR cis-factorial reporter transcription; actives raise or lower the signal
Method in brief: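 HepG2, transient MRTU (cis) transfection, 24 h exposure. RNA → cDNA → PCR → 6-FAM primer extension → HpaI 2 h 37 C → CE. Fit: bidirectional, DMSO baseline.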

[6] = ATG_AP_1_CIS: Attagene CIS-FACTORIAL HepG2 Assay for human Activator Protein 1 (AP-1) (AID 2282931); settings: HepG2 Attagene cis-factorial AP-1 reporter mRNA; actives raise or lower the signal
Method in brief: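 Cis-regulated reporter units transiently expressed in HepG2 report endogenous transcription-factor activity. Signal: reporter mRNA at 24 h, via RT-PCR and fluorescent capillary electrophoresis. Endpoint derived by bidirectional fitting, DMSO as negative control.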

[7] = ATG_AP_2_CIS: Attagene CIS-FACTORIAL HepG2 Assay for human Activator Protein 2 (AP-2) (AID 2282932); settings: HepG2 AP-2 cis-reporter, Attagene transcription factor profiling; actives raise or lower the signal
Method in brief: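 Step one: transient transfection of HepG2 with reporter transcription units. Step two: 24 h chemical exposure. Step three: RNA extraction, RT-PCR, labelled fragment analysis by capillary electrophoresis; DMSO serves as baseline.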

[8] = ATG_BRE_CIS: Attagene CIS-FACTORIAL HepG2 Assay for human Bone Morphogenetic Protein (BMP) Response Element (BRE) (AID 2282933); settings: HepG2 BMP response element reporter, Attagene transcription factor profiling; actives raise or lower the signal
Method in brief: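 HepG2 cells transiently transfected with CIS reporter units (endogenous TF activity, BMP response element), dosed 24 h. Reporter mRNA quantified by RT-PCR, fluorescent labelling and capillary electrophoresis; bidirectional fit vs DMSO baseline.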

[9] = molecular target: Retinoic acid receptor alpha (Homo sapiens) (UniProt P10276); test: ATG_DR5_RAR_CIS: Attagene CIS-FACTORIAL HepG2 Assay for human Retinoic Acid Receptor Alpha (RARE), DR5 submotif (AID 2282934); settings: HepG2 Attagene cis-factorial RARE DR5 reporter, mRNA; actives raise or lower the signal;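 as to AC50: reporter responds to endogenous RAR alpha beta and gamma in HepG2 not RARA alone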
Method in brief: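 HepG2, transient cis-reporter transfection, 24 h exposure. mRNA readout: RT-PCR, FAM label, HpaI cut, capillary electrophoresis. DMSO baseline, gain/loss fitting.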

[10] = molecular target: Transcription factor E2F1 (Homo sapiens) (UniProt Q01094); test: ATG_E2F_CIS: Attagene CIS-FACTORIAL HepG2 Assay for human E2F Transcription Factor 1 (AID 2282935); settings: HepG2 Attagene cis-reporter, E2F reporter RNA transcripts; actives raise or lower the signal
Method in brief: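 Total RNA from 24 h-treated, reporter-transfected HepG2 cells undergoes DNase I treatment, oligo(dT) reverse transcription, PCR and 6-FAM primer extension before capillary electrophoresis.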

[11] = ATG_E_Box_CIS: Attagene CIS-FACTORIAL HepG2 Assay for human Enhancer Box (E-box) (AID 2282936); settings: HepG2 E-box cis-reporter transcription, actives raise or lower the signal
Method in brief: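 DMSO served as negative control and baseline for bidirectional fitting. Human hepatoma HepG2 cells, transiently transfected with cis-reporter constructs, were dosed 24 h; reporter mRNA read by RT-PCR and capillary electrophoresis.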

[12] = ATG_M_61_CIS: Attagene CIS-FACTORIAL HepG2 Assay for M61 Transcription Factor (Internal Marker) (AID 2282937); settings: HepG2 Attagene CIS-FACTORIAL M61 internal marker reporter; actives raise or lower the signal
Method in brief: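 Background-control endpoint: HepG2 cells with cis-regulated reporter constructs, 24 h exposure, reporter mRNA detected via fluorescent primer extension and capillary electrophoresis; values from bidirectional fitting with DMSO baseline.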

[13] = ATG_EGR_CIS: Attagene CIS-FACTORIAL HepG2 Assay for human Early Growth Response 1 (EGR1) (AID 2282938); settings: HepG2 Attagene CIS-FACTORIAL EGR reporter mRNA; actives raise or lower the signal
Method in brief: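 Endpoint derived by bidirectional fitting versus DMSO vehicle. Method: cis-promoter reporter units transfected into HepG2, 24 h dosing, RNA isolation, RT-PCR with 6-FAM primer extension and HpaI digestion, then capillary electrophoresis fluorescence detection.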

[14] = ATG_M_19_CIS: Attagene CIS-FACTORIAL HepG2 Assay for M19 Transcription Factor (Internal Marker) (AID 2282939); settings: HepG2 Attagene CIS-FACTORIAL M19 internal marker reporter; actives raise or lower the signal
Method in brief: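 HepG2 cells transiently transfected with cis-regulated multiplexed reporter units, dosed 24 h. Reporter mRNA quantified by RT-PCR and capillary electrophoresis; internal background marker fitted bidirectionally versus DMSO.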

[15] = ATG_ERE_CIS: Attagene CIS-FACTORIAL HepG2 Assay for Estrogen Response Element (ERE) (AID 2282940); settings: HepG2 ERE cis-reporter, Attagene RNA transcript; actives raise or lower the signal
Method in brief: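 HepG2 cells transiently transfected with multiplexed cis-element reporter units, measuring endogenous transcription factor activity; ERE reporter mRNA quantified after 24 h exposure by RT-PCR, fluorescent labelling, HpaI digestion and capillary electrophoresis. Bidirectional change versus DMSO.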

[16] = molecular target: Hepatocyte nuclear factor 3-beta (Homo sapiens) (UniProt Q9Y261); test: ATG_FoxA2_CIS: Attagene CIS-FACTORIAL HepG2 Assay for human Forkhead box A2 (FOXA2) (AID 2282942); settings: HepG2 cis-reporter transcription factor activity, 24 h; actives raise or lower the signal
Method in brief: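 Measured: reporter mRNA induction or loss in HepG2 transiently carrying multiple cis-regulated reporter units, 24 h after dosing. Quantified by RT-PCR plus capillary electrophoresis, normalised to DMSO.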

[17] = ATG_FoxO_CIS: Attagene CIS-FACTORIAL HepG2 Assay for human Forkhead box O (FoxO) (AID 2282943); settings: HepG2 Attagene cis-reporter, FoxO element, mRNA; actives raise or lower the signal
Method in brief: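 Human hepatoma HepG2 cells carry transiently introduced reporter transcription units controlled by cis promoter elements. Chemical treatment lasted 24 h, and mRNA signal was compared with DMSO.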

[18] = ATG_GATA_CIS: Attagene CIS-FACTORIAL HepG2 Assay for human GATA Binding Protein (AID 2282944); settings: HepG2 GATA cis-element reporter, Attagene multiplex mRNA; actives raise or lower the signal
Method in brief: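 HepG2 cells transiently transfected with multiplexed cis-element reporter units measure endogenous GATA activity; after 24 h compound exposure, reporter mRNA quantified by RT-PCR and capillary electrophoresis. Changes fitted in both directions vs DMSO.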

[19] = ATG_DR4_LXR_CIS: Attagene CIS-FACTORIAL HepG2 Assay for human Liver X Receptor (LXR), DR4 submotif (AID 2282929); settings: HepG2 Attagene DR4 cis-reporter, mRNA transcription; actives raise or lower the signal
Method in brief: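 DR4 cis-reporter in HepG2, 24 h exposure. Detection: RT-PCR, 6-FAM labelling, CE fragment analysis. Endpoint fitted bidirectionally, DMSO = baseline.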

[20] = ATG_Ets_CIS: Attagene CIS-FACTORIAL HepG2 Assay for human Erythroblast Transformation Specific (ETS) (AID 2282941); settings: HepG2 ETS cis-reporter transcription, actives raise or lower the signal
Method in brief: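 After transient cis-reporter transfection, HepG2 cells receive test chemical for 24 h. Reporter mRNA levels, measured by RT-PCR and capillary electrophoresis fluorescence, are analysed bidirectionally relative to the DMSO baseline.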

Measured: AC50

Aryl hydrocarbon receptor (Homo sapiens), sequence (P35869 whole entry, looked up): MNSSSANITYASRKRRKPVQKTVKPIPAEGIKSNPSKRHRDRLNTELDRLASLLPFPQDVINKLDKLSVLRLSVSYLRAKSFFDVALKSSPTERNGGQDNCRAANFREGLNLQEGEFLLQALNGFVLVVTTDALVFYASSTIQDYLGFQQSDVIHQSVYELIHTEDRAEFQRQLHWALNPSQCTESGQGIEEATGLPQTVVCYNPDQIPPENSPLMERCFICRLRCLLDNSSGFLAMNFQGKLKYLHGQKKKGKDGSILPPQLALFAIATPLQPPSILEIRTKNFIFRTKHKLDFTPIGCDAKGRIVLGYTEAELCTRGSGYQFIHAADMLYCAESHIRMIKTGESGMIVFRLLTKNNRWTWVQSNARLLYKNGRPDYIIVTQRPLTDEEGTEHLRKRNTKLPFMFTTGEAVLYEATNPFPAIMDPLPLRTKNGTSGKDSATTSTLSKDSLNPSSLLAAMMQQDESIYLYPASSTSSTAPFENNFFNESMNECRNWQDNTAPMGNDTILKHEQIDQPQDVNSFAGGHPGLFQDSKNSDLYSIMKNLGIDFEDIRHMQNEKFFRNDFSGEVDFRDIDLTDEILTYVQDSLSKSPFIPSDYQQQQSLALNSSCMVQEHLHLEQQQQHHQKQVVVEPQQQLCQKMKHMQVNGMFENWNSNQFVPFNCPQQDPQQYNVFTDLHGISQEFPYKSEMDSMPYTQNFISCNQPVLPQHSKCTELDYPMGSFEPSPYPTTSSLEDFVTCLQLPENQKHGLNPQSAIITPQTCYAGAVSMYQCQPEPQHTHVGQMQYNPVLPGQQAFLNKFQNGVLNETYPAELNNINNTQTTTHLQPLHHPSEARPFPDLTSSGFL
Hepatocyte nuclear factor 3-beta (Homo sapiens), sequence (Q9Y261 whole entry, looked up): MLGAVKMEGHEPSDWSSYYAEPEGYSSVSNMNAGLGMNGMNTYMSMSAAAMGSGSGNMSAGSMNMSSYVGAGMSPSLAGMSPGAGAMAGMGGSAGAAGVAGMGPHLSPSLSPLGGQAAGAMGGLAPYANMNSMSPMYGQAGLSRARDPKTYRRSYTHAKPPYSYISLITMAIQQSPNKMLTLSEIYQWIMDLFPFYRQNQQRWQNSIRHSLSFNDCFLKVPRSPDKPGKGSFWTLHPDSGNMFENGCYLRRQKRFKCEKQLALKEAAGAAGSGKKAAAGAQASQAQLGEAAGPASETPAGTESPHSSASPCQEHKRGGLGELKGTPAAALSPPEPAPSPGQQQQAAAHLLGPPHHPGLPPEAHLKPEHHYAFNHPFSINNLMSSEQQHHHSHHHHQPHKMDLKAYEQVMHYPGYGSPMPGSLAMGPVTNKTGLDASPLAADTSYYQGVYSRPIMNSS
CCAAT/enhancer-binding protein beta (Homo sapiens), sequence (P17676 whole entry, looked up): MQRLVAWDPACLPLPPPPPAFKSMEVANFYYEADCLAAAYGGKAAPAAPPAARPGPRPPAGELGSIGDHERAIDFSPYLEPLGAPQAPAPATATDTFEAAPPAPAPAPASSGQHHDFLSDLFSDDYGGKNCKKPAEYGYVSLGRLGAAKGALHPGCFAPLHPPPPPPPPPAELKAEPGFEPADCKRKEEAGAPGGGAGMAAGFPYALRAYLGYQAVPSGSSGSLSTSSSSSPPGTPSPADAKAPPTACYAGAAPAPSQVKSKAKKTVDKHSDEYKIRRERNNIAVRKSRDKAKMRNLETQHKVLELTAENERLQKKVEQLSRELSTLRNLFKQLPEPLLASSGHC
Retinoic acid receptor alpha (Homo sapiens), sequence (P10276 whole entry, looked up): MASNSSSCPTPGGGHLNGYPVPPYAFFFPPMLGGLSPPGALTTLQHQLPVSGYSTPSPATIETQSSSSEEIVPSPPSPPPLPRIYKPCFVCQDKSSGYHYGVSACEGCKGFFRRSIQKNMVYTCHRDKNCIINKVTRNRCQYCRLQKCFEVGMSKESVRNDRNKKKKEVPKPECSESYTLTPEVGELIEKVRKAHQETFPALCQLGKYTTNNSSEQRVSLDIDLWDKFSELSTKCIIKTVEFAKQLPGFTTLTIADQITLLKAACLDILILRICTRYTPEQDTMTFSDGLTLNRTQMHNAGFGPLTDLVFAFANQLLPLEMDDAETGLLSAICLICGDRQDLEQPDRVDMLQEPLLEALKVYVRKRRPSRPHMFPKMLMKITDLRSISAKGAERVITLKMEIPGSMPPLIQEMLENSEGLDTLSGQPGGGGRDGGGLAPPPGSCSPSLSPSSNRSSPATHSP
Transcription factor E2F1 (Homo sapiens), sequence (Q01094 whole entry, looked up): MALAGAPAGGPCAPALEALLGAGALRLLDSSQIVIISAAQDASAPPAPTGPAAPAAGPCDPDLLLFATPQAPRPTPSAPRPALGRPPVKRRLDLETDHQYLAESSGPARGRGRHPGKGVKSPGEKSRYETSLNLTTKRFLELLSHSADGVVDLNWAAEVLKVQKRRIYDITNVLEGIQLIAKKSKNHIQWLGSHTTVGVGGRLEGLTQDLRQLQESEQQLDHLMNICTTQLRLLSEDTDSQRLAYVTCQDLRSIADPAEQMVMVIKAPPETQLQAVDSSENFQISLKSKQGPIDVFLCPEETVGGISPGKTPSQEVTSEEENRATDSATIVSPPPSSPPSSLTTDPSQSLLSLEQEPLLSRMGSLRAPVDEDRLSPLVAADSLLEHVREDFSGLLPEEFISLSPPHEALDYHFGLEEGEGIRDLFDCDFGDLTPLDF

O=S1OCC2C(CO1)C1(Cl)C(Cl)=C(Cl)C2(Cl)C1(Cl)Cl (stereo unspecified)
active: [15] 1.72 µM
not listed: [19] | [20]
inactive: all other assays above

CCOc1nc(NC)nc(NC(=O)NS(=O)(=O)c2ccccc2C(=O)OC)n1
not listed: [19] | [20]
inactive: all other assays above

CC(C)N(C(=O)COc1nnc(C(F)(F)F)s1)c1ccc(F)cc1
active: [2] 31.9 µM | [6] 50 µM | [8] 34.9 µM
not listed: [10] | [20]
inactive: all other assays above

COC(=O)c1ccccc1CS(=O)(=O)NC(=O)Nc1nc(OC)cc(OC)n1
active: [11] 125 µM
inactive: [1] | [2] | [3] | [4] | [19] | [5] | [7] | [8] | [9] | [11] | [12] | [13] | [14] | [15] | [20] | [16] | [17] | [18]

CC[C@H](C)[C@H]1O[C@]2(C=C[C@@H]1C)C[C@@H]1C[C@@H](C/C=C(\C)[C@@H](O[C@H]3C[C@H](OC)[C@@H](O[C@H]4C[C@H](OC)[C@@H](O)[C@H](C)O4)[C@H](C)O3)[C@@H](C)/C=C/C=C3\CO[C@@H]4[C@H](O)C(C)=C[C@@H](C(=O)O1)[C@]34O)O2 (tested in a mixture with another compound)
not listed: [6] | [10] | [19] | [20]
inactive: all other assays above

CNC(=O)/C=C(\C)OP(=O)(OC)OC
not listed: [9] | [10] | [19] | [20]
inactive: all other assays above

CCOC1Oc2ccc(OS(C)(=O)=O)cc2C1(C)C (stereo unspecified)
active: [2] 24 µM | [3] 14.5 µM | [8] 61.4 µM | [9] 12.5 µM
not listed: [6] | [10] | [19] | [20]
inactive: all other assays above
